The campaign covered roughly 310,000 compounds. About 1,000 (0.32%) were called active. How the calls were made is not given here. Only a sample is shown. Potency and affinity values are given separately.
Test: PhoP regulon inhibitors, Salmonella typhi PhoP promoter GFP reporter, confirmatory (AID 1850);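 further: 0% = induced wells with vehicle and 100% = uninduced wells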
Settings: fluorescence, 4 h, at 50 µM, stronger effect = higher value
With CCC(C)NCCOc1cc(C)cc(C)c1C (stereo not drawn) the inhibition was 10.5% (inactive). In the case of CCOC(=O)c1c(C)[nH]c(C)c1S(=O)(=O)N1c2ccccc2CC1C (stereo not drawn), the inhibition is reported as -32.7% (inactive). In the case of CCOc1ccccc1N1C(=O)NC(=O)C(CCc2ccncc2)(CCc2ccncc2)C1=O, the inhibition is reported as -6.46% (inactive). In the case of COC(=O)CSC1=NS(=O)(=O)c2ccccc21, the inhibition is reported as -2.6% (inactive). In the case of CCc1cccc(NC(=O)CSc2nc3c(c(=O)[nH]2)CCCC3)c1, the inhibition is reported as 8.6% (inactive). In the case of CN1CCN(/N=C/c2cccc(Cl)c2Cl)CC1, the inhibition is reported as 0.18% (inactive). In the case of CN1CCN(/N=C/c2ccc(-c3ccccc3)cc2)CC1, the inhibition is reported as 1.69% (inactive). With CCC(C)(C)NC(=O)C(c1ccc(OC)cc1)N(C(=O)CCC(=O)Nc1cc(C)on1)c1cccc(OC)c1 (stereo not drawn) the inhibition was 1.27% (inactive). With O=C(NNC(=O)c1nn(-c2ccc(F)cc2)ccc1=O)c1ccc(Cl)cc1 the inhibition was 1.15% (inactive). For CC1(CC(=O)N/N=C/c2cc3c(cc2Br)OCO3)OCCO1, the inhibition was 5.58% (inactive). In the case of CC1(CC(=O)N/N=C/c2cc(Br)c(O)cc2O)OCCO1, the inhibition is reported as -8.89% (inactive). For CCN(C1CCCCC1)S(=O)(=O)c1c(C)n(C)c(=O)n(C)c1=O, the inhibition was -2.91% (inactive). In the case of CCn1cc(C(=O)O)c(=O)c2cc(F)c(N/N=C/c3ccccc3)cc21, the inhibition is reported as -3.82% (inactive). In the case of Cc1c(-n2cc(C(=O)O)c(=O)c3cc(F)c(N4CCCC4)c(F)c32)c(=O)n(-c2ccccc2)n1C, the inhibition is reported as -2.73% (inactive). In the case of Cc1cc(C)c(NC(=O)c2cn3c4c(c(N5CCN(C)CC5)c(F)cc4c2=O)OCC3C)c(C)c1 (stereo not drawn), the inhibition is reported as 1.68% (inactive). With CCOc1ccc(NC(=O)c2ccc(NC(=O)c3cn4c5c(c(N6CCN(C)CC6)c(F)cc5c3=O)OCC4C)cc2)cc1 (stereo not drawn) the inhibition was -0.94% (inactive). In the case of CCOC(=O)c1cnc2cc(F)c(F)cc2c1N1CCN(C)CC1, the inhibition is reported as -5.38% (inactive). With CCOC(=O)C1CN(c2cc3c(cc2F)c(=O)c(C(=O)O)cn3CC)OC1C(=O)OCC (stereo not drawn) the inhibition was -4.02% (inactive). With O=C(Nc1cccc(F)c1)OC(CN1CCCCC1)C(F)(F)F (stereo not drawn) the inhibition was 6.26% (inactive). In the case of CC1(C)Cc2c(cnn2-c2ccc(F)cc2)C(NC(=O)CN2CCCCC2=O)C1 (stereo not drawn), the inhibition is reported as -4.07% (inactive). For CCCNC(=S)N1CCN(C)CC1, the inhibition was -12.9% (inactive). With CCOC(=O)c1ccc(Nc2nnc(C(C)(C)C)c(=O)[nH]2)cc1 the inhibition was -2.27% (inactive). In the case of Cc1ccc(C(=O)CSc2nnc(C(C)C)n2C)cc1C, the inhibition is reported as -9.07% (inactive). In the case of O=C(c1ccc2nc(Cc3ccccc3F)oc2c1)N1CCCC1, the inhibition is reported as -15.9% (inactive). With C/C(=N\OC(=O)c1c(-c2ccccc2Cl)noc1C)c1nccs1 the inhibition was -7.14% (inactive). For COCCn1c(N)c(N(Cc2ccccc2)C(=O)c2oc3ccccc3c2C)c(=O)[nH]c1=O, the inhibition was -2.04% (inactive). With CCOc1ccccc1N1CCN(C(=S)NCc2ccco2)CC1 the inhibition was -6.16% (inactive). In the case of CC(=O)c1cnc2nc(C(F)(F)F)nn2c1C, the inhibition is reported as -10.3% (inactive). For CCCCn1c2c(c(=N)c3c1CCC3)CCC2, the inhibition was -3.76% (inactive). For CCCCCCn1c2c(c(=N)c3c1CCC3)CCC2, the inhibition was 12% (inactive). For CCCCCCCCn1c2c(c(=N)c3c1CCC3)CCCC2, the inhibition was -5.2% (inactive). In the case of CCCn1c2c(c(=N)c3c1CCC3)CCC2, the inhibition is reported as -2.65% (inactive). In the case of CC(NC(=O)CNC(=O)c1sc2ccccc2c1Cl)c1ccc(S(N)(=O)=O)cc1 (stereo not drawn), the inhibition is reported as 3.29% (inactive). For CC1=CC(C)(C(Cl)Cl)C(C)=CC1=O (stereo not drawn), the inhibition was -0.04% (inactive). In the case of Cc1cc(C)c(NC(=O)CSc2nnc(CNC(=O)c3c(F)cccc3Cl)o2)c(C)c1, the inhibition is reported as 1.72% (inactive). With CC(=O)N(C)C1=C(O)c2ccccc2C(=O)C1=O the inhibition was -5.54% (inactive). In the case of CC(=O)C(C(C)=O)C1(O)C(=O)c2ccccc2C1=O, the inhibition is reported as -7.03% (inactive). In the case of COc1ccc(CC(=O)Nc2ccc(S(=O)(=O)Nc3ncccn3)cc2)cc1, the inhibition is reported as -0.86% (inactive). For Fc1ccc(NC(=S)NC2CCN(Cc3ccccc3)CC2)cc1, the inhibition was 17.7% (inactive). For S=C(Nc1ccc(Cl)cc1)NC1CCN(Cc2ccccc2)CC1, the inhibition was 1.82% (inactive). For S=C(Nc1ccccc1)NC1CCN(Cc2ccccc2)CC1, the inhibition was 2.12% (inactive). In the case of Cc1ccc(NC(=S)NC2CCN(Cc3ccccc3)CC2)cc1C, the inhibition is reported as 7.22% (inactive). With COc1ccc(CSc2nnc(Cc3sc(-c4ccccc4)nc3-c3ccccc3)o2)cc1 the inhibition was 7.93% (inactive). For NS(=O)(=O)c1ccc(NC(=S)N2CCN(Cc3ccc4c(c3)OCO4)CC2)cc1, the inhibition was 3.73% (inactive). With CC1Oc2ccccc2N(CC(=O)Nc2ccccc2F)C1=O (stereo not drawn) the inhibition was -6.46% (inactive). For Cc1cn(C2OC(COC(=O)c3ccccc3)C(O)C2O)c(=O)[nH]c1=O (stereo not drawn), the inhibition was -7.25% (inactive). For COc1cc([N+](=O)[O-])ccc1NC(=O)CSc1nnc(C)c(C)n1, the inhibition was 13.2% (inactive). In the case of CSc1ccc(/C=C/C(=O)NC(=O)c2ccccc2O)cc1, the inhibition is reported as 13.3% (inactive). With c1ccc2c(-c3cc(C4CCNCC4)[nH]n3)cccc2c1 the inhibition was -4.64% (inactive). For Clc1ccc(-c2cc(C3CCNCC3)[nH]n2)cc1, the inhibition was 13.5% (inactive). For CCOc1cccc(-c2c(C(=O)N/N=C(\C)c3ccncc3)nnn2-c2nonc2N)c1, the inhibition was 0% (inactive). In the case of COc1ccc(CN2CCNC(=O)C2CC(=O)N(C)Cc2ccon2)c(OC)c1 (stereo not drawn), the inhibition is reported as -0.06% (inactive). In the case of CC1SC(c2ccc(F)cc2)N(CCc2ccccc2)C1=O (stereo not drawn), the inhibition is reported as 11.2% (inactive). With O=C(COc1ccccc1Br)c1ccc(O)cc1O the inhibition was -2.5% (inactive). For N=c1c(C(=O)NCc2ccco2)cc2c(=O)n3ccccc3nc2n1CC1CCCO1 (stereo not drawn), the inhibition was -2.9% (inactive). In the case of Cc1ccc(CNC(=O)c2cc3c(s2)CS(=O)(=O)C3)cc1, the inhibition is reported as -3.03% (inactive). With Clc1cc2nc(-c3cccnc3Cl)[nH]c2cc1Cl the inhibition was -3.66% (inactive). With CSc1nc2ccc(Br)cc2[nH]1 the inhibition was 2.46% (inactive). With Cn1c(=O)oc2cc(S(=O)(=O)Nc3ccccc3O)ccc21 the inhibition was -2.19% (inactive). With Clc1ccc(OCCN2CCCCC2)cc1Cl the inhibition was 15% (inactive). With Cc1cc(OCCCN2CCCC2)ccc1Cl the inhibition was 1.13% (inactive). In the case of Cc1cc(OCCN2CCOCC2)ccc1Cl, the inhibition is reported as -0.55% (inactive). In the case of CN1CCN(CCOc2ccc(Cl)c(Cl)c2)CC1, the inhibition is reported as 8.06% (inactive).

— PubChem BioAssay AID1850 (Southern Research Specialized Biocontainment Screening …, 2009)
